This note sets out measurements from PubChem BioAssay (NCATS).

Structures are written as SMILES. Inconclusive results are not listed. Calls of active or inactive are those of the source. Unless noted, calls come from the whole dose curve.

Experiment [1] concerns the target Guanidinoacetate N-methyltransferase (Homo sapiens) (UniProt Q14353). Briefly: Confirmatory Screen for Target Class Profiling of Small Molecule Inhibitors of Methyltransferases (AID 1745852). For activity change, negative = inhibition: % is set by controls: 0 for no effect and ±100 for the full control effect. Note: potency is the fitted concentration of half-maximal effect. The note with it: activity change, negative = inhibition: at 57.3 µM (top of the series) unless noted.
Experiment [2] concerns the target Nicotinamide N-methyltransferase (Homo sapiens) (UniProt P40261). The description is as above. The settings on record: MTase-Glo luminescence, SAH detection, recombinant enzyme; measured here: NNMT max response; stronger effect = lower value.
The target of experiment [3] is Phenylethanolamine N-methyltransferase (Homo sapiens) (UniProt P11086). Described as above. The settings on record: MTase-Glo luminescence, SAH detection, recombinant enzyme; measured here: PNMT max response; stronger effect = lower value.
Chain of Phenylethanolamine N-methyltransferase (Homo sapiens) (P11086 whole entry, looked up): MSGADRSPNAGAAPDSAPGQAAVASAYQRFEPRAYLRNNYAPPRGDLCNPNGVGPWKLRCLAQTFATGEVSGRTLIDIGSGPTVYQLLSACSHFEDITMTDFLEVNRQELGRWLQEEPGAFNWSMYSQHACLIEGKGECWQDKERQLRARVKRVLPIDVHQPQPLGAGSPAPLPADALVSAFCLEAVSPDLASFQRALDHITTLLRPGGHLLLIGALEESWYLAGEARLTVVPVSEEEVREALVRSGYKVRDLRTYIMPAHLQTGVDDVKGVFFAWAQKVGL
Experiment [4] can be described thus: NCATS anti-infectives library activity on HEK293 viability as a counter-qHTS vs the C. elegans viability qHTS (AID 1745854; active = well fitted cell-killing curve with a large enough effect; note: % is set by controls: 0 for no effect and ±100 for the full control effect). The procedure, abridged: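 Cytotoxicity counter-screen to a worm viability qHTS: CellTiter-Glo luminescence read 10 min after reagent addition. Compounds (final up to 41.7 uM, a 1:5 dilution series) incubated 24 hr at 37C with 1,500 HEK293 cells per well; digitonin control.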
For orientation: Quantitative high-throughput screening tests each substance at several concentrations.

A short description of experiment [5]: NCATS anti-infectives library activity on the primary C. elegans qHTS viability assay (AID 1745855). Note: potency is the fitted concentration of half-maximal effect. The method in brief:
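GFP read-out by 488 nm laser cytometry at day 0, 3 and 7, gated on object perimeter, area and peak intensity, scored viability of PE254-GFP-FLuc worms exposed to compound in S medium with bacterial capsules at 21 °C.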

Chain of Nicotinamide N-methyltransferase (Homo sapiens) (P40261 whole entry, looked up): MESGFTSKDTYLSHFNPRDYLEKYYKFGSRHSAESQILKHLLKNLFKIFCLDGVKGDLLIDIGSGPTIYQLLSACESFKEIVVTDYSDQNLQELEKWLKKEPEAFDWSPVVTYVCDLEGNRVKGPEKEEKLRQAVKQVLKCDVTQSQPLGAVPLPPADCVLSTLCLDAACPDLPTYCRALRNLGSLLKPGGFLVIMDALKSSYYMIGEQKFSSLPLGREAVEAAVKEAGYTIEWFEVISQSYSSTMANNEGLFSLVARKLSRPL

Turning to `CCOc1cc2ncc(C#N)c(Nc3ccc(F)c(Cl)c3)c2cc1NC(=O)/C=C/CN(C)C`, the figures for the Potency in experiment [1] and in experiment [5] were 4.82 µM (active) and 14.5 µM (active), respectively. Further, the figures for the activity in experiment [2] and in experiment [3] were -82.7% and -97.3%, respectively. The Potency entry in experiment [4] was “inactive”.

Consider `CCN1CCN(Cc2ccc(Nc3ncc(F)c(-c4cc(F)c5nc(C)n(C(C)C)c5c4)n3)nc2)CC1`, for which the Potency in experiment [1] was 15.2 µM (active). Moreover, the activity was -61.4% in experiment [2] and -75% in experiment [3].

Regarding `Oc1ccc(CNc2ccccc2F)c2cccnc12`, in experiment [1], the activity change, negative = inhibition stood at 2.39%. Moreover, the values for the activity in experiment [2] and in experiment [3] were -0.361% and 6.4%, respectively.

For `CC(C)=CCC(O)/C(C)=C/CO[C@@H]1O[C@H](CO)[C@@H](O)[C@H](O)[C@H]1O` (some centres undefined), in experiment [1], the activity change, negative = inhibition stood at 0%. For the same compound, the activity in experiment [2] stood at 0%; in experiment [3], 5.19%.
